# APOBEC3G inh – APOBEC3G DNA deaminase inhibitors, primary screen, biochemical, fluorescence, single-stranded DNA substrate, uHTS; 330,000 tested, 0.28% active; DNA dC->dU-editing enzyme APOBEC-3G (Homo sapiens), Q9HC16; inhibition, % at 20 µM; recombinant A3G, ssDNA deamination FAM/TAMRA fluorescence;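 active = inhibition of at least 40% at 20 µM, with no more than 30% in the related APOBEC3A deaminase screen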;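 note: plate controls were DMSO wells with A3G for no effect and wells lacking A3G enzyme for full effect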
# Target sequence (Q9HC16 whole entry, looked up): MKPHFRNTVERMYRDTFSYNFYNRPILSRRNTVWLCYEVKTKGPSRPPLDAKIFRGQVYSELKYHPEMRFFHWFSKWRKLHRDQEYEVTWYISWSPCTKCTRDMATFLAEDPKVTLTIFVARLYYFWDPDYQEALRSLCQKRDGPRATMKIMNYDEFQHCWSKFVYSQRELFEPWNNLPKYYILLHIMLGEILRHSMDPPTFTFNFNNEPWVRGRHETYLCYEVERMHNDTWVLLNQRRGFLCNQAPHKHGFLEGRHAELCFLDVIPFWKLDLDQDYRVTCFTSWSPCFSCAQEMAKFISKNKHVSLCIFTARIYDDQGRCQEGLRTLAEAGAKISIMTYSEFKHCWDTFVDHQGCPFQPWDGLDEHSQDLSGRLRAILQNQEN
# rCAG binder – binders of r(CAG) RNA repeats, primary screen, biochemical, fluorescence. r(CAG) RNA repeat, TO-PRO-1 dye displacement fluorescence. 370,000 tested, 1.3% active. inhibition, % at 3 µM. AID 651821, 2012;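 active = inhibition above the plate cutoff, the mean of all test compounds on that plate plus 3 SD, cut at about 35% in these data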;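 note: 0% = DMSO alone and 100% = 100 µM mitoxantrone as full dye displacement; higher means more dye released from RNA so lower well fluorescence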
# ALR inh – inhibitors of human ALR sulfhydryl oxidase, primary screen, biochemical, H2O2 detection, HRP-luminol luminescence, single point | AID 485317, 2010 | purified ALR, DTT oxidation | FAD-linked sulfhydryl oxidase ALR (Homo sapiens), P55789 | 290,000 tested, 3.8% active | inhibition, % (concentration not given with the values);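 active = mean replicate inhibition above about 79%, with every replicate also reaching it, limit read from the data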
# PHOSPHO1 block – PubChem AID 1565 | Phosphoethanolamine/phosphocholine phosphatase (Homo sapiens), Q8TCT1 | recombinant PHOSPHO1, absorbance phosphatase assay | inhibition, % at 13.3 µM | 290,000 tested, 1.1% active; in the data active = inhibition above about 60%
# aDG glyco act – activators of alpha-DG glycosylation, primary screen, uHTS, Pro5-aDG cells, AlphaScreen; alpha-DG glycosylation AlphaScreen (IIH6); 0% Pro5, 100% B10-LARGE cell signal; activation, % at 10 µM; 360,000 tested, 0.22% active; AID 624168, 2012;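 active = activation of at least 8% versus controls, or a plate z-score of at least 8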;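 note: Pro5 are CHO cells carrying HIG-tagged alpha-DG that lacks glycosylation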
# A3A deaminase – APOBEC3A ssDNA deaminase inhibitors, primary screen, selectivity assay for APOBEC3G inhibitor project, biochemical, FAM/TAMRA oligo cleavage fluorescence; DNA dC->dU-editing enzyme APOBEC-3A (Homo sapiens), P31941; recombinant A3A, FAM/TAMRA ssDNA deamination fluorescence; inhibition, % at 20 µM; 330,000 tested, 0.41% active; AID 493011, 2011;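 active = at least 40% inhibition at 20 µM here, with at most 30% in a related deaminase screen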;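 note: plate controls were A3A with DMSO for no effect and wells lacking A3A enzyme for full effect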
# Target sequence (P31941 whole entry, looked up): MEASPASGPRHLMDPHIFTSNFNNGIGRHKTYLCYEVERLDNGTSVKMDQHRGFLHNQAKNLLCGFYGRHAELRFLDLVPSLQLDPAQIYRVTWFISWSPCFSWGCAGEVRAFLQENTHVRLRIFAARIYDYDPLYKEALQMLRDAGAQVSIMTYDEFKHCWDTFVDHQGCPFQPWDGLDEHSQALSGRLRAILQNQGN
# Numbers without * were called inactive; . = no result shown. Rows were chosen to be rich in hits. Some 5.4% of all compounds tested hit in one or more screens of this group.
SMILES,APOBEC3G inh,rCAG binder,ALR inh,PHOSPHO1 block,aDG glyco act,A3A deaminase
O=[N+]([O-])c1ccc(SN2CCCCC2)c([N+](=O)[O-])c1,.,0.7,.,.,.,.
CC1CCc2c(nc3ncnn3c2N2CCN(c3ccccc3)CC2)C1 (configuration not stated),-1.9,-4.0,98.7*,18.8,0.8,-1.7
Cc1cc(NC(=O)CSCC(=O)N(c2ccc(F)cc2)C(C(=O)NC2CCCCC2)c2ccc(O)c(O)c2)no1 (configuration not stated),1.8,3.8,-3.2,15.8,0.0,2.4
COc1cc(/C=C/C(=O)c2ccc(F)cc2)cc(OC)c1OC,-4.1,1.6,96.6*,46.4,1.1,0.2
C=C(C)C(=O)Nc1ccc(NC(C)C)cc1,-6.8,-2.1,99.0*,9.7,-0.1,-1.1
Cc1ccc2c3c([nH]c2c1)C(=O)CC(C)(C)S3,-6.6,-0.9,98.1*,32.4,-0.1,-3.7
O=c1[nH][nH]c(-c2ccccc2O)c1C(C[N+](=O)[O-])c1ccc(Br)cc1 (configuration not stated),-0.5,24.7,87.7*,-0.3,-0.2,-0.4
O=C1CS/C(=N\C(=O)N2c3ccccc3Sc3ccccc32)N1,-2.1,16.3,98.9*,45.2,-0.3,0.4
COc1ccccc1NC(=O)CSc1nc(O)cc(=O)n1-c1ccccc1OC,-5.2,40.1*,2.6,19.4,-0.1,-2.9
Oc1ccc(/C=N/NC2=NCCCCC2)cc1,-0.9,-1.8,99.2*,-2.7,0.0,3.3
COc1cccc(NC(=O)c2c([N+](=O)[O-])cnn2C)c1,1.3,0.2,95.7*,.,-0.1,4.5
CS(=O)(=O)c1ccc(C(=O)NCCN2C(=O)S/C(=C\c3cccnc3)C2=O)cc1[N+](=O)[O-],-5.6,19.5,100.0*,33.5,0.6,11.3
Cc1ccc(-n2c(SCc3cccc(F)c3)nnc2-c2cccc(C)c2)cc1,.,0.2,.,.,.,.
Cn1nnnc1SCc1ccc(C(=O)Nc2ccccc2F)cc1,-5.2,0.0,-5.8,56.2,0.0,-1.1
CCOC(=O)C(=NCCCN1CCOCC1)NNc1cccc(C(F)(F)F)c1,-6.2,-5.5,98.3*,39.7,0.5,1.4
CCCCC1(C)OC(=O)C(=Cc2ccc(N(CC)CC)cc2)C(=O)O1 (configuration not stated),-3.5,8.2,96.6*,47.3,-0.3,2.6
CCCCCCC12Cc3cc(OC)c(OC)cc3C(O1)C1=C(O2)C(C)(C)CCC1=O (configuration not stated),.,5.7,.,.,.,.
COc1ccc(CC(=O)NCCc2ccc(OC)c(OC)c2)cc1,-7.2,-4.1,-28.9,24.2,0.2,-2.2
CC12CCC3c4ccc(OCCCO)c([N+](=O)[O-])c4CCC3C1CCC2=O (configuration not stated),.,0.6,.,.,.,.
COc1ccc(S[C@]2(C(=O)NCCCN(C)C)CC(=O)N[C@@H]2c2ccc(OC)cc2)cc1,.,0.1,.,.,.,.
NC(=O)Nn1c(CCC(=O)O)ccc1-c1ccc(Cl)cc1,-1.3,-1.5,53.5,24.8,-0.1,1.3
COc1ccccc1-n1c(SCC(=O)NC2CCS(=O)(=O)C2)nc2cc([N+](=O)[O-])ccc21 (configuration not stated),-3.9,-1.1,.,-3.8,0.1,3.2
O=C(O)c1cc(N/N=C/c2ccc3c(c2)OCCO3)ccc1Cl,.,11.7,93.1*,-15.3,0.2,.
COC(=O)c1sc(-c2ccc(Cl)cc2)cc1NC(=O)/C=C/C(=O)O,-2.9,11.8,83.9*,3.4,-0.1,-3.2
Cn1c(=O)cc(OCC(=O)N2CCN(c3ccccc3Cl)CC2)c2ccccc21,.,1.1,.,.,.,.
SMILES,APOBEC3G inh,rCAG binder,ALR inh,PHOSPHO1 block,aDG glyco act,A3A deaminase
CCCCn1cnc2cc(NCc3cccc(OC)c3O)ccc21,-5.9,2.4,33.5,-1.0,0.2,-4.3
COc1cc(/C=N/Nc2nc(C)cc(=O)[nH]2)cc(OC)c1O,-5.3,-0.1,.,9.3,-0.1,-1.7
C[C@H]1CN([C@@H](C)CO)C(=O)CCCn2cc(nn2)CO[C@@H]1CN(C)C(=O)c1ccncc1,.,1.0,.,.,-0.1,.
CCOC(=O)C1=C(C)NC(C)=C(C(=O)OCC)C1C(=O)OCC(=O)Nc1ccc(NC(C)=O)cc1,.,0.3,.,.,0.5,.
COc1cc(/C=N/N2CCN(c3ccccc3)CC2)cc(OC)c1OC(C)=O,-2.8,-4.0,97.4*,28.7,0.8,-3.6
COc1ccc(C#Cc2c(-c3ccccc3OC)oc3ccccc23)cc1,.,2.1,.,.,.,.
C[C@@H]1CCN(C2CC2)S(=O)(=O)c2ccc(N3CC[C@@H](N(C)C)C3)cc2O1,.,4.6,.,.,.,.
NC(=O)c1ccc(Nc2nnc(-c3ccc(O)cc3)c3ccccc23)cc1,-3.4,3.2,95.6*,1.4,-0.2,-8.3
CCOC(=O)N1CCN(C(=O)c2ccc3c(=O)n(Cc4ccc(Cl)cc4)c(=S)[nH]c3c2)CC1,-2.1,6.7,-3.0,35.1,0.5,5.5
Cn1cnnc1SCC(=O)N1CCN(C(=O)c2ccco2)CC1,-6.5,-3.3,2.7,28.3,-0.1,0.7
Cc1nnc(SCC(=O)Nc2cccc(C(F)(F)F)c2)[nH]c1=O,-2.7,6.1,98.2*,7.6,-0.2,-2.7
CCn1nc(CC(C)C)cc1C(=O)N1CCCC(Nc2ccc(OC)cc2)C1 (configuration not stated),-5.1,-4.3,98.5*,19.9,-0.5,-5.8
Cc1ccc(CSC(Nc2ccc(F)cc2)=C(C#N)C#N)cc1,-2.3,28.2,-7.6,13.3,1.2,-0.1
COc1ccc(CN(CCN2CCOCC2)C(=O)c2cccc(F)c2F)cc1OC,.,0.1,.,.,.,.
CCCN1C(=O)/C(=C/c2ccc(OCc3ccc(C(=O)O)cc3)c(OC)c2)NC1=S,-5.8,5.2,91.6*,.,0.1,-1.0
O=C(CSc1nc2cc(Cl)ccc2s1)c1cc2ccccc2o1,-6.1,21.8,20.0,101.6*,0.3,-1.2
CC(C)CN1C(=O)C[C@@]2(C(=O)N(C)c3ccc(NC(=O)C(C)(C)C)cc32)C1c1ccccc1 (some centres not stated),.,-0.9,.,.,.,.
Cn1cnnc1SCc1ccc(C(=O)N/N=C(\CCC(=O)O)c2ccc(C(C)(C)C)cc2)cc1,.,2.3,98.5*,-2.4,-0.1,.
COc1ccc(C(C2C(=O)CC(C)(C)CC2=O)C2C(=O)CC(C)(C)CC2=O)cc1,0.9,-4.2,96.8*,19.7,0.0,1.2
Cc1ccc(C)c(S(=O)(=O)Nc2cc(SCC(=O)O)c(O)c3ccccc23)c1,.,.,56.4,70.9*,8.5*,.
CC(=O)N1c2ccc(C)cc2Sc2c1ccc1ccccc21,.,1.6,.,.,-0.1,.
O=C(Nc1cc(F)cc(F)c1)c1sc(Cl)nc1-c1ccccc1,-5.3,-0.9,-17.9,-2.8,0.2,2.2
Nc1ccc(-c2nc3ccccc3[nH]2)cc1,-4.4,2.0,98.1*,15.2,0.0,-4.4
